Our source for the outcome and AC50 values is PubChem BioAssay (EPA / NIEHS).

The AC50 is the concentration at which the activity in the assay is half-maximal.

Active and inactive are the calls of the source. The calls were made as follows: active = hit-call score of the fitted dose curve at least 0.9, where 1 is the maximum; inactive = score below 0.9.

Experiment [1] can be described thus: ATG_E_Box_CIS: Attagene CIS-FACTORIAL HepG2 Assay for human Enhancer Box (E-box) (AID 2282936). The settings on record: HepG2 E-box cis-reporter transcription, actives raise or lower the signal. The method in brief:
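E-box-driven reporter transcripts measured in transiently transfected HepG2 after 24 h exposure: RNA reverse-transcribed, PCR-amplified, fluorescently labelled, digested and resolved by capillary electrophoresis. Gain or loss relative to DMSO.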

A short description of experiment [2]: ATG_M_61_CIS: Attagene CIS-FACTORIAL HepG2 Assay for M61 Transcription Factor (Internal Marker) (AID 2282937). The settings on record: HepG2 Attagene CIS-FACTORIAL M61 internal marker reporter; actives raise or lower the signal. An outline of the steps: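 Using transiently transfected HepG2 liver cells, reporter transcript levels were assessed 24 h post-dosing by RT-PCR and capillary electrophoresis. Changes in either direction were fitted relative to DMSO controls.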

A short description of experiment [3]: ATG_EGR_CIS: Attagene CIS-FACTORIAL HepG2 Assay for human Early Growth Response 1 (EGR1) (AID 2282938). The settings on record: HepG2 Attagene CIS-FACTORIAL EGR reporter mRNA; actives raise or lower the signal. An outline of the steps: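 Fluorescent capillary-electrophoresis signal of reporter cDNA fragments serves as read-out. HepG2 cells bear transiently transfected cis-promoter reporter units and are exposed 24 h; gain- or loss-of-signal is fitted against DMSO.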

Experiment [4] in a line: ATG_M_19_CIS: Attagene CIS-FACTORIAL HepG2 Assay for M19 Transcription Factor (Internal Marker) (AID 2282939). The settings on record: HepG2 Attagene CIS-FACTORIAL M19 internal marker reporter; actives raise or lower the signal. An outline of the steps:
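HepG2, MRTU transient transfection, 24 h dosing. Total RNA → RT-PCR → 6-FAM primer extension → HpaI digest → CE fluorescence. Bidirectional curve fit, DMSO negative control.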

The nature of experiment [5]: ATG_Ets_CIS: Attagene CIS-FACTORIAL HepG2 Assay for human Erythroblast Transformation Specific (ETS) (AID 2282941). The settings on record: HepG2 ETS cis-reporter transcription, actives raise or lower the signal. An outline of the steps: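 Cis-regulated reporter mRNA induction in HepG2 (transient transfection), 24 h exposure, RT-PCR plus capillary electrophoresis detection; DMSO serves as negative control and baseline.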

Experiment [6] addresses Hepatocyte nuclear factor 3-beta (Homo sapiens) (UniProt Q9Y261). As to the kind of experiment: ATG_FoxA2_CIS: Attagene CIS-FACTORIAL HepG2 Assay for human Forkhead box A2 (FOXA2) (AID 2282942). The settings on record: HepG2 cis-reporter transcription factor activity, 24 h; actives raise or lower the signal. An outline of the steps: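 Fluorescence signal of reporter cDNA fragments, separated by capillary electrophoresis, reflects endogenous transcription factor activity in transfected HepG2 after 24 h. Both increases and decreases fitted against DMSO.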

Experiment [7] is described as follows: ATG_FoxO_CIS: Attagene CIS-FACTORIAL HepG2 Assay for human Forkhead box O (FoxO) (AID 2282943). The settings on record: HepG2 Attagene cis-reporter, FoxO element, mRNA; actives raise or lower the signal. The method in brief: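 Human hepatoma HepG2 cells carry transiently introduced reporter transcription units controlled by cis promoter elements. Chemical treatment lasted 24 h, and mRNA signal was compared with DMSO.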

Experiment [8] in a line: ATG_GATA_CIS: Attagene CIS-FACTORIAL HepG2 Assay for human GATA Binding Protein (AID 2282944). The settings on record: HepG2 GATA cis-element reporter, Attagene multiplex mRNA; actives raise or lower the signal. The method in brief: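 Cells: HepG2, transiently transfected with cis-regulated reporter transcription units. Exposure: 24 h. Detection: RT-PCR plus capillary electrophoresis of FAM-labeled fragments. Analysis: bidirectional, DMSO as baseline.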

Experiment [9] can be described thus: ATG_GLI_CIS: Attagene CIS-FACTORIAL HepG2 Assay for human Zinc Finger Protein GLI1 (AID 2282945). The conditions noted are these: HepG2, Attagene cis-factorial reporter mRNA, GLI element; actives raise or lower the signal. The method in brief: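 Bidirectional curve fits relative to DMSO, using reporter mRNA levels from RT-PCR plus capillary electrophoresis. Cells were HepG2 transiently carrying cis-regulated reporter constructs, harvested 24 h after dosing.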

Sequence of Hepatocyte nuclear factor 3-beta (Homo sapiens) (Q9Y261 whole entry, looked up, the tested form may be a part): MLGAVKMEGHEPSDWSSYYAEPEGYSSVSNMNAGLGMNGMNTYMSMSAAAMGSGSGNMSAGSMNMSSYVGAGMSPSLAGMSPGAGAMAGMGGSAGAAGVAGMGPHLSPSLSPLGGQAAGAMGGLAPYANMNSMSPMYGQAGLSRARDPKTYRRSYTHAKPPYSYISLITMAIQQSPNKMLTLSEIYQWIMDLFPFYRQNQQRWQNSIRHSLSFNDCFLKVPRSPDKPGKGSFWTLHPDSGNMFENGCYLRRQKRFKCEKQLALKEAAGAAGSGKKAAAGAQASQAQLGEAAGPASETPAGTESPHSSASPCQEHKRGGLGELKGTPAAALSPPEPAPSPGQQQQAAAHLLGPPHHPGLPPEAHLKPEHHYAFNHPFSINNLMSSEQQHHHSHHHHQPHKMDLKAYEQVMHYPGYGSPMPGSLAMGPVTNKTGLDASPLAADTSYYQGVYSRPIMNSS

For the molecule `OCCc1ccccc1`, the result in [1], in [2], in [3], in [4], in [5] and in [6] was inactive. Besides, the molecule was classed as inactive in experiment [7], in experiment [8] and in experiment [9].

With `O=P(O)(O)O`, the result in [1], in experiment [2], in [3], in experiment [4], in experiment [5] and in experiment [6] was inactive. The molecule was called inactive in [7], in experiment [8] and in experiment [9].

Turning to `Cc1c(Cl)cccc1[N+](=O)[O-]`, the outcome in experiment [1], in [2], in experiment [3], in experiment [4], in [5] and in experiment [6] was inactive. For the same molecule, the molecule was classed as inactive in experiment [7], in experiment [8] and in [9].

Take `CC(C)(C)CC(C)(C)c1ccc(OCCOCC[N+](C)(C)Cc2ccccc2)cc1`: in experiment [1], the AC50 was 12.3 µM (active). Moreover, the molecule was classed as inactive in experiment [2], in experiment [3], in experiment [4], in [5], in [6] and in experiment [7]. The result in experiment [8] and in experiment [9] was inactive.

As for `CC1(C)CCC[C@]2(C)[C@H]3CCO[C@]3(C)CC[C@@H]12`, the AC50 in experiment [1] was 58.3 µM (active). Also, the result in experiment [2], in experiment [3], in experiment [4], in [5], in experiment [6] and in [7] was inactive. For the same molecule, the result in experiment [8] and in [9] was inactive.

In the case of `CCCC[O][Al]([O]CCCC)[O]CCCC`, the result in experiment [1], in experiment [2], in [3], in experiment [4], in [5] and in [6] was inactive. Also, the result in experiment [7], in [8] and in experiment [9] was inactive.

`Cc1ccc(N)c(S(=O)(=O)O)c1`: the outcome in experiment [1], in experiment [2], in [3], in [4], in [5] and in experiment [6] was inactive. Also, the outcome in experiment [7], in experiment [8] and in [9] was inactive.

As for `Clc1cc(Cl)c(-c2c(Cl)c(Cl)cc(Cl)c2Cl)cc1Cl`, the result in experiment [1], in experiment [2], in experiment [3], in [4], in experiment [5] and in experiment [6] was inactive. The call in experiment [7], in experiment [8] and in [9] was inactive.

For `O=C(O)CCCCCCCCCCCC(=O)O`, the result in experiment [1], in experiment [2], in experiment [3], in experiment [4], in experiment [5] and in experiment [6] was inactive. In addition, the outcome in experiment [7], in experiment [8] and in [9] was inactive.

With `COc1ccc(N)c([N+](=O)[O-])c1`, the result in [1], in experiment [2], in experiment [3], in experiment [4], in experiment [5] and in [6] was inactive. Moreover, the outcome in [7], in [8] and in experiment [9] was inactive.

As to `CCC(C)S` (stereo not drawn), the result in [1], in [2], in [3], in experiment [4], in [5] and in experiment [6] was inactive. Also, the result in experiment [7], in [8] and in experiment [9] was inactive.

Consider `CCCCC1CCC(O)CC1` (stereo not drawn), for which the result in experiment [1], in experiment [2], in experiment [3], in [4], in [5] and in experiment [6] was inactive. The outcome in experiment [7], in [8] and in experiment [9] was inactive.

Turning to `COc1ccccc1[N+](=O)[O-]`, the outcome in experiment [1], in [2], in [3], in experiment [4], in experiment [5] and in experiment [6] was inactive. Besides, the call in experiment [7], in experiment [8] and in experiment [9] was inactive.

Take `CCCCCC(C)=O`: the result in experiment [1], in experiment [2], in experiment [3], in experiment [4], in experiment [5] and in experiment [6] was inactive. Further, the result in experiment [7], in experiment [8] and in experiment [9] was inactive.

Consider `CC(C)C(OC(=O)c1ccccc1)C(C)(C)COC(=O)c1ccccc1` (stereo not drawn), for which the result in [1], in experiment [2], in experiment [3], in experiment [4], in [5] and in experiment [6] was inactive. For the same molecule, the result in experiment [7], in [8] and in experiment [9] was inactive.

As for `C=Cc1ccc(C)cc1`, the result in experiment [1], in experiment [2], in [3], in experiment [4], in experiment [5] and in experiment [6] was inactive. In addition, the result in [7], in [8] and in [9] was inactive.

`CCC1(c2ccccc2)C(=O)NCNC1=O`: the result in experiment [1], in experiment [2], in experiment [3], in [4], in experiment [5] and in experiment [6] was inactive. Further, the outcome in experiment [7], in experiment [8] and in experiment [9] was inactive.

Regarding `CC(C)CCOC(=O)c1ccccc1`, the result in [1], in [2], in experiment [3], in [4], in experiment [5] and in experiment [6] was inactive. Further, the outcome in experiment [7], in experiment [8] and in experiment [9] was inactive.

Turning to `CCN(CC)C(=O)N(CC)CC`, the result in [1], in experiment [2], in [3], in experiment [4], in experiment [5] and in [6] was inactive. The call in experiment [7], in [8] and in experiment [9] was inactive.

Regarding `CC(=O)C(C)O` (stereo not drawn), the outcome in experiment [1], in experiment [2], in experiment [3], in experiment [4], in [5] and in [6] was inactive. Also, the outcome in experiment [7], in experiment [8] and in experiment [9] was inactive.

Turning to `CCOC(=O)CCc1ccccc1`, the result in experiment [1], in [2], in experiment [3], in experiment [4], in experiment [5] and in [6] was inactive. The molecule was called inactive in [7], in [8] and in experiment [9].

In the case of `O=[N+]([O-])c1ccc(O)cc1C(F)(F)F`, the outcome in experiment [1], in experiment [2], in [3], in [4], in experiment [5] and in [6] was inactive. Moreover, the outcome in experiment [7], in experiment [8] and in experiment [9] was inactive.

Turning to `CCCCCc1ccco1`, the outcome in experiment [1], in experiment [2], in experiment [4], in experiment [5], in experiment [6] and in experiment [7] was inactive. The outcome in experiment [8] and in experiment [9] was inactive. Also, the AC50 in experiment [3] was 108 µM (active).

Turning to `O=C(O)CNc1ccccc1`, the outcome in experiment [1], in [2], in [3], in experiment [4], in experiment [5] and in experiment [6] was inactive. Moreover, the molecule was called inactive in experiment [7], in experiment [8] and in [9].

Consider `CCCCCCC(C)Nc1ccc(Nc2ccccc2)cc1` (stereo not drawn), for which the result in [1], in experiment [2], in experiment [3], in experiment [4], in experiment [5] and in experiment [6] was inactive. Besides, the outcome in [7], in experiment [8] and in [9] was inactive.

With `COC(CC(C)CCCC(C)(C)O)OC` (stereo not drawn), the result in [1], in [2], in [3], in [4], in [5] and in experiment [6] was inactive. The call in [7], in experiment [8] and in [9] was inactive.

With `CCO/C=C1\N=C(c2ccccc2)OC1=O`, the result in experiment [1], in experiment [2], in experiment [3], in experiment [4], in experiment [5] and in [6] was inactive. Further, the outcome in experiment [7], in experiment [8] and in [9] was inactive.
